CYP2C19 act: increases human CYP2C19 enzyme activity. AID 1025. 96,000 tested, under 10 active. P33261. activation factor at 5 µM. recombinant CYP2C19, luciferin-H EGE luminescence; active compounds read high; 0 = fully inhibited enzyme, 1 = untreated enzyme;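 active = activation factor of at least 2 at 5 µM in the primary screen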;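 also: 0 = wells with 2.5 mM tranylcypromine and 1 = vehicle-only wells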
Cav3 T inh: human Cav3.2 channel inhibition, primary screen; Cav3.2-expressing cells, Fluo-4 calcium fluorescence FDSS; active compounds read low; O95180; hit rate 4% among 100,000; B-score at 10 µM;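 active = single-dose well whose peak fluorescence ratio is a statistical outlier from its plate by either plate-standardised score or position-corrected B-score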
CYP2C9 activ: increases human cytochrome P450 2C9 activity. recombinant CYP2C9, luciferin-H conversion, luminescence; active compounds read high; factor 1 = untreated enzyme, 0 = blocked. hit rate 1.4% among 96,000. AID 1024. P11712. activation factor at 5 µM;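 active = activation factor of 2 or more for CYP2C9 at a 5 µM dose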;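 also: 0 = sulfaphenazole-blocked wells and 1 = vehicle-only wells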
CYP2C9 inh: blocks human cytochrome P450 2C9; CYP2C9 Supersomes, luciferin-H conversion, luminescence; AID 777; inhibition, % at 5 µM; hit rate 20% among 96,000;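 active = blocking of liver enzyme CYP2C9 beyond about 50% at 5 µM, limit read from the data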
CYP2C19 inh: blocks human cytochrome P450 2C19; AID 778; hit rate 21% among 96,000; inhibition, % at 5 µM; CYP2C19 Supersomes, luciferin-H EGE luminescence, 30 min;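 active = CYP2C19 inhibition above a set limit at 5 µM in the primary screen, cut at about 50% in these data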;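 also: plate controls were negative control wells for no effect and 2.5 mM tranylcypromine positive control for full effect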
Starred values were filed as active, the others as inactive; nt = not tested or not shown. The list is not random: actives were taken first. Their share in the collection is about 27%.

SMILES	CYP2C19 act	Cav3 T inh	CYP2C9 activ	CYP2C9 inh	CYP2C19 inh
CC(C)(C)NC(=O)CSc1nnc(Cc2ccc3c(c2)OCO3)n1C1CCCCC1	0.9	1.1	0.9	10	9
COc1ccc(Br)cc1/C=N/NC(=O)CNC(=O)/C=C/c1ccccc1	0.8	-7.6*	0.7	28	22
COc1ccc(C(=O)N2CCN(S(=O)(=O)c3ccccc3)CC2)c(OC)c1	0.6	0.014	0.7	32	39
CCCNc1nc2c(c(=O)n(C)c(=O)n2C)n1Cc1cccc(C)c1	0.4	-0.29	0.6	38	58*
O=C(c1oc(=O)c2ccccc2c1-c1ccccc1)N1CCOCC1	1	-0.37	1	2	0
CCCCOC(=O)CN1C(=O)c2ccc(C(=O)OCCCC)cc2C1=O	0.1	0.82	0.3	70*	88*
Cc1ccc(S(=O)(=O)c2n[nH]n3c2nc(=O)c2ccccc23)cc1	1.1	1.5	0.1	94*	-5
Cc1nn(-c2nc3ccccc3n2Cc2ccccc2)c2c1C(=O)CC(C)(C)C2	0.5	-5*	0.3	66*	53*
COc1ccc(C(=O)NCc2ccc(C)cc2)cc1S(=O)(=O)N1CCCc2ccccc21	0.3	-3.9	0.3	74*	67*
Cc1ccc(-c2csc3ncn(-n4c(C)ccc4C)c(=O)c23)o1	0.1	-0.89	0.5	47	87*
O=C(NCc1ccccc1)C12CN(Cc3ccccc3)CC1C(c1cccc([N+](=O)[O-])c1)=NO2 (stereo unspecified)	0.3	-3.4*	0.6	38	74*
CC1=C(SCCC#N)S/C(=C2\SC(C)=C(SCCC#N)S2)S1	1	nt	1	-2	-4
CC(C)Cc1cc(C(=O)N2N=C(C(F)F)CC2(O)C(F)F)c2ccccc2n1 (stereo unspecified)	nt	-7*	nt	nt	nt
CCN(c1ccccc1)S(=O)(=O)c1ccc(N)c(OC)c1	0.4	nt	2.8*	-184	62*
COc1ccc(S(=O)(=O)N(CC(=O)N2CCOCC2)c2cc(Cl)ccc2OC)cc1OC	0.9	1.4	0.7	33	10
Cc1ccc(S(=O)(=O)N2CCC(C(=O)OC(C)C(=O)NCc3ccc4c(c3)OCO4)CC2)cc1 (stereo unspecified)	0.3	-1.1	1.4	-44	73*
COc1ccc(Cl)cc1NC(=O)CN1CCC(n2nnc3cc(C)ccc32)CC1	0.1	-2.2	1.3	-29	94*
N#Cc1c(NC(=O)CN2CCCCC2)sc2c1CCC2	0.7	0.39	0.8	24	33
CCC(C)[C@H](NC(=O)OC(C)(C)C)C(=O)N/N=C/c1ccc2nccnc2c1 (stereo partly specified)	1	1.2	0.5	55*	-3
O=C(NCc1ccc(F)cc1)c1cnn2ccccc12	0.4	0.82	1	2	60*
O=C(Nc1cccn(Cc2c(Cl)cccc2Cl)c1=O)c1ccc(Cl)cc1Cl	0.3	-2	0.4	56*	65*
CCCC(C(=O)NC1CCCC1)N(C(=O)Cn1nnc(-c2ccc(C)o2)n1)C1CCCC1 (stereo unspecified)	0.8	-2.5	0.6	36	25
CN(C)c1nc(N)nc(CSc2n[nH]c(-c3ccccc3)n2)n1	0.6	0.2	0.6	44	39
CCOc1cc(CNC(=O)CN2C(=O)c3ccccc3S2(=O)=O)ccc1OC	0.9	2	0.8	19	6
COc1ccc(OC)c(-c2cc(C(=O)NCCCn3ccnc3)no2)c1	0.2	0.88	0.8	22	75*
SMILES	CYP2C19 act	Cav3 T inh	CYP2C9 activ	CYP2C9 inh	CYP2C19 inh
COC(=O)c1c(NC(=O)C2(C)Cc3ccccc3C(=O)O2)sc2c1CCCC2 (stereo unspecified)	0.4	-0.31	0.4	56*	60*
CCC(C)(C)n1nnnc1C(c1ccccn1)N1CCN(c2cccc(OC)c2)CC1 (stereo unspecified)	nt	-0.29	nt	nt	nt
COc1ccc(OC)c(NC(=O)CSc2ncnc3c2cnn3-c2ccccc2Cl)c1	nt	-1.9	nt	nt	nt
Cc1c(N=Cc2ccc(-c3ccc(Cl)cc3)o2)c(=O)n(-c2ccccc2)n1C	0.4	0.11	0.8	18	59*
CCCCOC(=O)c1ccc(NC(=O)CSc2nncn2C)cc1	0.5	0.072	0.7	27	46
COc1ccc(C)cc1-n1nnnc1SCC1CCCCO1 (stereo unspecified)	0	-0.48	0.3	73*	100*
O=C(CSC1=NCCS1)N1CCc2ccccc21	0.5	-0.58	0.4	63*	49
Cc1onc(-c2ccccc2)c1C(=O)Nc1cccc(C#N)c1	0.4	-0.11	1	-4	55*
CC(C)NC(=O)c1ccc(-c2cccc(C(F)(F)F)c2)o1	0.9	-0.2	1.4	-35	7
CSc1ccccc1NC(=O)CN(Cc1ccc(Cl)cc1)S(C)(=O)=O	0.8	-2.8	0.7	30	16

Screens: PubChem BioAssay, several laboratories
